# Bioassay records as filed in PubChem BioAssay.
# Compounds with a hit are over-represented: about 19% of the library has one in this group of screens.
# IL-1B inflam inh = inhibitors of inflammasome signaling (IL-1 beta secretion); THP-1 LPS/ATP IL-1B secretion, AlphaLISA, 16 h; active compounds read low; activity change, % at 57.5 µM; 360,000 tested, 4.7% active; in the data active = activity change below about -50%; inconclusive = mostly about -30% to -49%
#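 THP-1 cells pretreated 1 hr with compounds (up to 57.5 uM final), then stimulated with LPS (250 ng/mL final) plus ATP (1.25 mM final); secreted IL-1B measured by AlphaLISA after 16 hr, decreased signal indicating inhibition.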
# ELG1 DNA repair = blocks ELG1-dependent DNA repair in HEK293T cells; Potency, µM (doses to about 46.1 µM), inactives show at the highest dose activity change, negative = inhibition, hits mostly inhibitors; 330,000 tested, 2.3% active; AID 504467; HEK293T ELG1-luciferase reporter, luminescence, 16 h; DNA damage induced by 5-fluorouridine; note: potency is the fitted concentration of half-maximal effect; nearly all actives have a fitted effect of over 55% in size
#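 In this reporter screen, reduction of luminescence relative to DMSO vehicle indicated activity. Compounds and 5-fluorouridine were added together to 2,000 cells per well, incubated for 16 hr at 37 °C, then developed with ONE-Glo.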
# DT40 TDP1 no CPT = qHTS for Inhibitors of human tyrosyl-DNA phosphodiesterase 1 (TDP1): qHTS in cells in absence of CPT; DT40 Tdp1-/- hTDP1 cells, no CPT, ATP luminescence, 48 h; Potency, µM (highest dose often 46.2 µM), for inactives: at the top dose activity change, negative = growth inhibition, actives largely listed as inhibitors; 420,000 tested, 15% active; note: potency is the fitted concentration of half-maximal effect; nearly all actives have a fitted effect of over 55% in size
#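 Luminescent ATP content (CellTiter-Glo) served as the growth readout. Knockout chicken DT40 cells expressing human TDP1 were exposed to compounds without camptothecin for a minimum 48 hr at 37 °C.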
# TDP1 inh = blocks human tyrosyl-DNA phosphodiesterase 1. Q9NUW8. recombinant TDP1, AlphaScreen DNA substrate cleavage. Potency, µM (series often up to 130 µM), without a hit: top-dose activity change, negative = inhibition, most hits filed as inhibitors. 350,000 tested, 0.28% active; note: potency is the fitted concentration of half-maximal effect; nearly all actives have a fitted effect of over 40% in size
# Target sequence (Q9NUW8 whole entry, looked up): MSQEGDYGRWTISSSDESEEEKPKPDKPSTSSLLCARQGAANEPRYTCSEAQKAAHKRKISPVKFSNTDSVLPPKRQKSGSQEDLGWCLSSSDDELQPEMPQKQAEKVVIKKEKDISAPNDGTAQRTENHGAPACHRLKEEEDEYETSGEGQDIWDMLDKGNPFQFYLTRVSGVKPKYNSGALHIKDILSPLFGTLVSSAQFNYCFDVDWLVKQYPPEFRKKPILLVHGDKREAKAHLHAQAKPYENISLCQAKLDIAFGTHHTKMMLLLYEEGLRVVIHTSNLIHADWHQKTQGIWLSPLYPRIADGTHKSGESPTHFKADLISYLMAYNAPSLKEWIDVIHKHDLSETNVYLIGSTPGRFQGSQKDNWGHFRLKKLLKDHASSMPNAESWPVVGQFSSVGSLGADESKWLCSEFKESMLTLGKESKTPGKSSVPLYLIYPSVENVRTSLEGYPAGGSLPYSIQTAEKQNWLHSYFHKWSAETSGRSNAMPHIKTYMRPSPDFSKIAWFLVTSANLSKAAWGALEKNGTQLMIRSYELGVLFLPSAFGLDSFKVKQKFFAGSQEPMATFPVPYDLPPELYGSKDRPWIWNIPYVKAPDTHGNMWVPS
#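 Recombinant human Tdp1 (E. coli-expressed, 1 nM final) preincubated with compounds 15 min at room temperature, then 5'-biotin/3'-phosphotyrosine-FITC DNA substrate (15 nM final) added for 5 min. AlphaScreen beads (10 ug/ml final) added 10 min; cleavage lowers signal.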
# DT40 TDP1 CPT = growth inhibition of DT40 Tdp1-/-;hTDP1 cells with camptothecin (screen for TDP1 inhibitors) | chicken DT40 Tdp1-/-;hTDP1 cells + 20 nM CPT, ATP luminescence, 48 h | AID 686979 | 420,000 tested, 12% active | Potency, µM (doses to about 46.2 µM), inactives show top-dose activity change, negative = growth inhibition, hits mostly inhibitors; note: potency is the fitted concentration of half-maximal effect; nearly all actives have a fitted effect of over 55% in size
#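 Cell growth measured by CellTiter-Glo luminescence after a minimum 48 h, 37 C compound exposure with 20 nM CPT in Tdp1-knockout DT40 cells stably expressing hTDP1, seeded 400/well; qHTS titration format.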
# Giardia kill = Giardia lamblia killing | Giardia lamblia trophozoite viability | activity change, % at 7.66 µM, hits read low | 340,000 tested, 0.15% active; in the data active = activity change below about -80%; inconclusive = between about -30% and that limit;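 note: parasites exposed to compound for two days anaerobically before the ATP read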
#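 Media and compound were dispensed first, then trophozoites at 100 cells/well; plates sat 48 hrs at 37 deg C without oxygen before ATP luminescence reagent was added and read after 15-30 min at room temperature.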
# * hit, by the source's call; ? = inconclusive; . = no result shown; [ ] = dose if it differs, or a comment. Unless noted, calls come from the whole dose curve; as a rule, active = well fitted curve in the direction sought with a large enough effect; inconclusive = small, poorly fitted or top-dose-only effect, or another doubt; inactive = no such curve, though single readings can be large; an effect the other way counts as inactive or inconclusive. % is set by controls: 0 for no effect and ±100 for the full control effect.
SMILES,IL-1B inflam inh,ELG1 DNA repair,DT40 TDP1 no CPT,TDP1 inh,DT40 TDP1 CPT,Giardia kill
CC12CCC(=O)N1C(C(=O)OCC(=O)Nc1ccc(Cl)c(Cl)c1)CS2 (stereo not given),-58*,17%,?,6%,-19%,-4
Cn1c(SCc2ccc(F)cc2)nc2c([nH]c3ccccc32)c1=O,.,.,?,2%,?,.
CC(C)CC(=O)Nc1ccccc1N1CCN(c2ccccc2)CC1,0,-13%,?,-4%,?,-10
Cc1cnc(C(=O)OCC(=O)Nc2cc(S(=O)(=O)N3CCOCC3)ccc2Cl)cn1,8,10%,5%,-1%,-6%,8
COc1ccccc1CNC(=O)c1ccc2nc(C)c(N(C)Cc3ccc(NC(C)=O)cc3)n2c1,-22,.,15µM*,.,16µM*,.
CCCCNC(=O)c1nn(C)c2c1CSc1ccccc1-2,.,.,?,14%,16µM*,.
Cc1ccc(-c2nnc(Nc3ccccc3)c3ccccc23)cc1S(=O)(=O)NCC1CCCO1 (stereo not given),-62*,21µM*,16µM*,3%,26µM*,-8
CCC(=O)N1CCCC1(C)C(=O)Nc1ccc2scnc2c1 (stereo not given),47,.,-2%,.,-12%,.
COc1ccc(CCNS(=O)(=O)c2ccc(N3CCCCS3(=O)=O)cc2)cc1OC,.,.,21µM*,11%,?,.
COCCN1C(=O)CSCC1(C)C(=O)NCc1ccccc1 (stereo not given),42,.,5%,.,23%,.
Cc1ccc(/C=C/c2ccc(N(C)C)cc2)[n+](C)c1,-2,29%,0.41µM*,.,0.52µM*,-6
N#Cc1ccc(C23CC4(C2)[C@H](CN(Cc2ccc(C(F)(F)F)cc2)[C@@H]4c2ccccc2)C3c2ccc(C(F)(F)F)cc2)cc1 (stereo not given in full),13,10%,21µM*,6%,?,13
N/C(=N\O)c1ccc([N+](=O)[O-])s1,0,?,?,0%,?,-88*
Cc1ccccc1-n1ncc2c1CC(C)(C)CC2NC(=O)c1ccncc1 (stereo not given),2,-9%,-20%,1%,-10%,16
CCC(=O)Oc1ccc(C2NC(=O)c3ccccc3O2)cc1OC (stereo not given),0,5%,-2%,.,10%,-3
Cc1cccn2c(=O)c3cc(S(=O)(=O)c4ccc(F)cc4)c(=N)n(Cc4ccco4)c3nc12,-80*,?,?,-4%,?,1
N#CNC(=Nc1ccc(Cl)cc1)Oc1ccccc1,-55*,?,?,0%,?,-12
C=CCNC(=S)N/N=C/c1ccc(C)c([N+](=O)[O-])c1,?,-18%,6.5µM*,5%,15µM*,-4
Cc1cc(/C=N/NC(N)=S)c(C)n1-c1cccc(Cl)c1,82,-15%,16µM*,8%,13µM*,0
O=C(NCCc1cccnc1)C1CCC(=O)N(CCc2cccc(F)c2)C1 (stereo not given),-4,8%,6%,3%,10%,-6
COc1ccc(C2CN=NC23CCCc2ccccc2C3=O)cc1 (stereo not given),7,?,23µM*,2%,?,-5
O=C(Nc1c(C(=O)c2ccc(F)cc2)oc2ccccc12)c1cc(-c2ccccc2)on1,.,.,-26%,-7%,-24%,.
COc1ccc(Nc2nc(N)c([N+](=O)[O-])c(N3CCN(C)CC3)n2)cc1,4,0%,?,.,-7%,-16
CNc1ncncc1-c1c(C)noc1C,.,.,25%,.,?,.
COc1ccc(C(=O)NC(=S)NNC(=O)c2cccc(C)c2)cc1,40,.,23µM*,.,26µM*,-11
SMILES,IL-1B inflam inh,ELG1 DNA repair,DT40 TDP1 no CPT,TDP1 inh,DT40 TDP1 CPT,Giardia kill
N#Cc1c(N)[nH]c(=S)c(C#N)c1-c1ccccc1,-8,0%,?,2%,21µM*,-4
CC(=O)OC1CCC2(C)C(=CC=C3C2CCC2(C)C3CCC2C(C)/C=C/C(C)C(C)C)C1(C)C (stereo not given),.,.,-6%,-8%[56.1 µM],4%,.
O=C(NCCc1ccccc1)c1ccc(NC(=O)C2CCC2)cc1,-10,.,-10%,.,-17%,-21
Clc1ccccc1-c1nnc2sc(-c3ccc(Br)o3)nn12,-52*,6%,-23%,7%,-27%,-1
NC(=O)c1ccccc1N/C=C/C(=O)c1ccc(F)cc1,-6,?,15µM*,-10%,?,-14
CCOc1cc(/C=N/NC(=O)CN(CCc2ccccc2)S(=O)(=O)c2ccc(NC(C)=O)cc2)ccc1O,?,26µM*,18µM*,6%,?,3
CSCC[C@H](NC(=O)C(C)Oc1ccc(Cl)cc1)c1nc2ccccc2[nH]1 (stereo not given in full),-13,-13%,?,5%,-29%,-5
O=C(COC(=O)c1cc(-c2cccs2)nc2ccccc12)NC1CCS(=O)(=O)C1 (stereo not given),?,21%,-27%,0%,-2%,0
Cc1nc2ccc(NS(=O)(=O)c3ccc(C)c(C)c3)cc2s1,1,?,10µM*,4%,15µM*,6
COc1ccccc1N1CCN(C(=S)Nc2ccc(S(=O)(=O)N3CCOCC3)cc2)CC1,?,?,15µM*,.,18µM*,20
COc1ccc(OC)c(NC(=O)c2ccc3nc(C(C)C)oc3c2)c1,.,.,-1%,3%,12%,.
COc1ccc(NC(=O)C(NC(=O)/C=C\c2ccc3c(c2)OCO3)c2ccccc2)cc1 (stereo not given),.,.,?,0%,?,.
Cn1c(NCc2ccccc2F)nc2cc(-c3ccccc3)sc2c1=O,-17,.,21µM*,.,18µM*,.
NC(=O)c1ccccc1NC(=O)C(c1ccccc1)c1ccccc1,-7,.,29µM*,.,?,3
CC(C)Oc1ccccc1/C=N/NC(=O)C1CC1,17,.,8%,.,26%,-13
CCN(c1ccccc1)S(=O)(=O)c1cc(Br)cc2c1N(C(=O)C1CC1)CC2,.,.,18µM*,6%,16µM*,.
CCCCNc1nc(Nc2ccc(C)c(Cl)c2)c2cnn(C)c2n1,-66*,18µM*,?,.,23µM*,3
COc1ccc(CN(C(=O)/C=C/c2ccco2)C2CCS(=O)(=O)C2)cc1 (stereo not given),-3,5%,0%,-1%,1%,10
O=C(NCC1CCCO1)c1ccccc1-c1nc(-c2ccc(Cl)cc2)no1 (stereo not given),-27,?,18µM*,2%,18µM*,2
CCOC(=O)c1ccc(N2C(=O)c3[nH]nc(-c4ccc(OCC)cc4)c3C2c2ccc(OC)cc2OC)cc1 (stereo not given),.,.,18µM*,7%,21µM*,.
Nc1cccc2[nH]c(=O)c3ccccc3c12,-8,.,-19%,.,?,-13
CCN1C(=O)[C@H]2[C@@H](c3ccc(-c4ccc(Cl)c(Cl)c4)cc3)N[C@@](Cc3ccccc3)(C(=O)OC)[C@H]2C1=O,-12,-2%,15µM*,-2%,23µM*,-16
